This is part of a sample that, as a whole, favours compounds with a hit. Of some 83,000 tested, about 20% had one in any assay.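 A percent growth of 40 corresponds to 60% growth inhibition; 0 means no net growth; -100 means all cells died. Active threshold: below 10.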 Unmarked numbers belong to inactive results. Calls of active or inactive are those of the source.
Key:
Assay in all cases: NCI-60 one-dose screen, 48 h (100 = growth as untreated, 0 = no growth, -100 = all killed)
Conditions in all cases: 10 µM unless noted
[1] = system: DU-145 prostate
[2] = system: K-562 leukemia
[3] = system: MALME-3M melanoma
[4] = system: MDA-MB-231 breast
[5] = system: RXF 393 renal
[6] = system: SF-268 CNS
[7] = system: SF-295 CNS
[8] = system: SF-539 CNS
[9] = system: UACC-257 melanoma
[10] = system: M14 melanoma

SMILES | growth [1] | growth [2] | growth [3] | growth [4] | growth [5] | growth [6] | growth [7] | growth [8] | growth [9] | growth [10]
CN(C)c1nc(NCCNS(=O)(=O)c2ccc(C3=Nc4c(N)nc(N)nc4NC(c4ccc(Cl)cc4)C3)cc2)nc(N2CCOCC2)n1 (stereo not given) | 67.1% | 15.7% | 62.4% | 12% | 2.28% (active) | 53.4% | 38.5% | 43% | 75.7% | 45.5%
COc1ccc(S(=O)(=O)Nc2ccc(-c3ccc4c(c3)NC(=O)/C4=C\c3ccc[nH]3)cc2)cc1OC | 10.4% | 28.7% | -16.2% (active) | -46.1% (active) | -23% (active) | 65% | 56.1% | -46.5% (active) | -10.7% (active) | 0.851% (active)
CCCCNc1ccc2c3c(cccc13)C(=O)N(NCC(O)COc1ccc3c(C)cc(=O)oc3c1)C2=O (stereo not given) | 89.2% | 75.8% | 110% | 81.4% | 91.6% | 79.6% | 95.5% | 91.8% | 106% | 90.6%
CC(=O)c1c2c(c3ccc4c5ccccc5ccc4n13)C(=O)c1ccccc1C2=O | 102% | 103% | -49.5% (active) | 77.3% | 59.6% | 98% | 92.5% | 77.6% | 97.5% | 65.7%
COc1ccc(NC(=O)Cn2c(/C=C/c3cccc(OC)c3)nc3ccccc3c2=O)cc1 | 74.3% | 84% | 62.7% | -30.3% (active) | -31.9% (active) | 66.1% | 34.6% | -45.7% (active) | 81.1% | 61.2%
CCOC(=O)/C(F)=C/C1CC1C1CCN(C(=O)OC(C)(C)C)CC1 (stereo not given) | 73.2% | 76.1% | 94% | 99.3% | 105% | 98.6% | 99.3% | 103% | 111% | 106%
COc1ccc(N=Nc2c(N)nn3c(-c4ccc([N+](=O)[O-])cc4)ccnc23)cc1 | 105% | 95.1% | 93% | 98.5% | 109% | 98.8% | 97.5% | 99.2% | 97.3% | 104%
COc1ccc(NC(=O)Cn2c(/C=C/c3cccc(Br)c3)nc3ccccc3c2=O)cc1 | 79.1% | 86.3% | 48.7% | -38.4% (active) | -16.3% (active) | 65.2% | 48.9% | -23.4% (active) | 71.1% | 50.2%
Cc1ccc(Cl)cc1NC(=O)Nc1nc2ccc([N+](=O)[O-])cc2s1 | 18.6% | 1.86% (active) | -24.4% (active) | -42.2% (active) | -22.7% (active) | 27.5% | -45.4% (active) | -33.9% (active) | -20.9% (active) | -33.5% (active)
CCC1(OC(=O)c2ccccc2SSCCOC(=O)CCCCC2SCC3NC(=O)NC32)C(=O)OCc2c1cc1n(c2=O)Cc2cc3ccccc3nc2-1 (stereo not given) | 35.3% | 52.8% | 55.8% | 82.5% | 82% | 38.5% | 5.6% (active) | 29.4% | 12.8% | 40.1%
Clc1ccc(-c2nc3c4c(-c5ccccc5)c(-c5ccccc5)n(Cc5ccccc5)c4ncn3n2)cc1 | 22.7% | 4.9% (active) | 4.59% (active) | 0.484% (active) | -11.3% (active) | 20.4% | -14.1% (active) | 7.91% (active) | 3.18% (active) | 15.4%
O=C(Nc1nc2ccccc2s1)Nc1ccccc1Cl | 99.9% | 86.2% | 79.7% | 51.9% | 73.8% | 77.3% | 45% | 51% | 98.8% | 93.7%
COc1ccc(C(=O)NNC(=O)CSc2nc3sc4c(c3c(=O)n2-c2ccc(Cl)cc2)CCCC4)cc1 | 89% | 56.7% | 60.3% | 44% | 82.2% | 84.3% | 94.7% | -55.2% (active) | 100% | 77.4%
CCCSc1nnc(-c2c(C)nc3sccn23)o1 | 96.7% | 88.4% | 104% | 74.6% | 82.9% | 89.1% | 87.1% | 90.9% | 93.6% | 99.6%
COc1ccc(-c2nc3ccc(-c4nnc(SCC(=O)Nc5ccc(/C(C)=N\O)cc5)o4)cc3[nH]2)cc1 | 71.7% | 32.4% | -20.5% (active) | 56% | -45.2% (active) | 49.4% | 97.7% | -53.4% (active) | 50.4% | 28.5%
Cc1ccc(C(C)C)cc1Oc1cccc(-c2c(-c3ccc(C(F)(F)F)cc3)ncn2C2CCNCC2)n1 | -83.5% (active) | -60.7% (active) | -86.6% (active) | -95.7% (active) | -90.3% (active) | -56.6% (active) | -94.2% (active) | -98.2% (active) | -88.4% (active) | -97.2% (active)
COC(=O)c1c(C(=O)OC)c2c3ccccc3c3ccccc3n2c1C(=O)C(F)(F)F | 106% | 97.2% | 104% | 81.6% | 101% | 101% | 94.3% | 95.2% | 111% | 97%
Cc1ccc(C2CC(c3ccc(NC(=S)Nc4ccccc4)cc3)=NN2c2ccc(S(N)(=O)=O)cc2)cc1 (stereo not given) | 19.7% | 22.7% | -0.146% (active) | 15.2% | -16.1% (active) | 15.6% | 8.39% (active) | 10.3% | 36.6% | 19%
Cc1ccc(C(=O)C[n+]2cccc3c4ccccc4ccc32)cc1 | 35.7% | 8.04% (active) | 10.4% | 24.2% | 5.94% (active) | 42.8% | 23.4% | 25.5% | 5.16% (active) | 17.6%
O=C(Cc1c(-c2cccc([N+](=O)[O-])c2)n(-c2ncnc3c2c(-c2ccccc2)c(-c2ccccc2)n3Cc2ccccc2)[nH]c1=O)c1ccc(Cl)c(Cl)c1 | 51% | 17.6% | -3.97% (active) | 37.4% | 44.9% | 62.3% | 12.2% | 60.7% | 30.9% | 32.6%
COc1ccc2c(c1)C(=O)N(C)C2C1c2c(cc3c(c2OC)OCO3)CCN1C (stereo not given) | 73.2% | 16.6% | 33.8% | 66.7% | 19.8% | 66% | 26.7% | 45.5% | 71% | 36.6%
COc1ccc(N=Nc2c(N)nn3c(N)c(C#N)c(-c4ccc(F)cc4)nc23)cc1 | 58.8% | 68.6% | 48.7% | -9.82% (active) | 35.1% | 61.2% | 63% | -5.21% (active) | 105% | 80.2%
CN1C(=O)/C(=C/c2ccco2)S/C1=N/c1nccs1 | 107% | 101% | 118% | 109% | 111% | 107% | 102% | 103% | 117% | 117%
COc1sc(/C=N/NC(=O)c2[nH]c3ccc(Br)cc3c2-c2ccccc2)cc1Br | -8.01% (active) | 7.79% (active) | 48% | -13.3% (active) | -0.818% (active) | 3.22% (active) | -15% (active) | -64.1% (active) | 52.7% | 10.7%

Source: PubChem BioAssay (NCI)
